CF NFkB block – inhibitors of cystic fibrosis induced NF-kB. KKLEB NF-kB-GFP reporter, PAF-induced, GFP fluorescence overnight. inhibition, % at 5 µM. 360,000 tested, 0.86% active;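 active = at least 50% inhibition at 5 µM, scaled per plate between neutral and stimulator controls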;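 also: PAF is a Pseudomonas aeruginosa culture filtrate used as stimulus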
TWEAK-Fn14 inh – inhibitors of TWEAK-Fn14 interaction signaling; TWEAK-stimulated Fn14 reporter cells, luciferase luminescence, 8 h; inhibition, % at 10 µM; 360,000 tested, 2% active; in the data active = inhibition above about 50%
TROY signal inh – blocks TROY-dependent signaling in reporter cells; inhibition, % at 10 µM; Q293 LMP1-TROYcd NF-kB luciferase reporter, 4 h; 360,000 tested, 0.98% active;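 active = compounds whose plate-normalised and pattern-corrected inhibition of the luciferase reporter signal at the single screening dose is 50% or more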
Peg3 promoter – Peg3 promoter activity inhibition. 360,000 tested, 1.7% active. HeLa PEG-Prom luciferase reporter, luminescence, overnight. inhibition, % at 20 µM;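 active = inhibition of at least 50% at 20 µM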
KKLEB cytotox – CF airway cell cytotoxicity counter-screen | KKLEB CF airway cells viability, ATPlite luminescence, overnight; active compounds read low; cells stimulated with P. aeruginosa culture filtrate | AID 602141 | 360,000 tested, 0.36% active | activity change (cytotoxicity), % at 5 µM;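 active = corrected activity change at or below -50% at 5 µM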
HIF-2a block – blocks HIF-2a reporter activity; 786-0 RCC cells HIF-2a reporter, luciferase luminescence, overnight; inhibition, % at 18.8 µM; 360,000 tested, 0.72% active; AID 624352;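 active = inhibition of the luminescence signal of 40% or more relative to plate controls, in a single-dose primary screen at 18.75 µM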
Mdm2-MdmX confirm – Mdm2/MdmX (human) interaction inhibition, confirmed; shares compounds with HIF-2a block; SaOS-2 split-luciferase Mdm2/MdmX complementation, luminescence; inhibition, % at 8 µM; 740 tested, 99% active;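 active = mean inhibition of the luminescence signal across two replicates at or above 26 percent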
Target sequence (O15151 whole entry, looked up): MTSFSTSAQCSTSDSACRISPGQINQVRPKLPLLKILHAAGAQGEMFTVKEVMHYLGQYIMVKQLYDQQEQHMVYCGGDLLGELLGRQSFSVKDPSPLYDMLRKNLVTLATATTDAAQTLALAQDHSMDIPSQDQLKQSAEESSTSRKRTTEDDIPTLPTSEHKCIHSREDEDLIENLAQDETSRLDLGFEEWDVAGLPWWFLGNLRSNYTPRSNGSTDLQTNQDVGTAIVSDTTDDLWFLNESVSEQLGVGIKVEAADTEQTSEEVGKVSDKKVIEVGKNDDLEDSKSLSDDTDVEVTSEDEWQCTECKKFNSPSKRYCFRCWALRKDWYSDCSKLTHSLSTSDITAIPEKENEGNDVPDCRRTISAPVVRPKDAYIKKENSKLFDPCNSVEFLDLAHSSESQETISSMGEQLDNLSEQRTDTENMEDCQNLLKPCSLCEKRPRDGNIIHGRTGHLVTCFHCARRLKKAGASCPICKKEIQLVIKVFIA
Target sequence (Q00987 whole entry, looked up): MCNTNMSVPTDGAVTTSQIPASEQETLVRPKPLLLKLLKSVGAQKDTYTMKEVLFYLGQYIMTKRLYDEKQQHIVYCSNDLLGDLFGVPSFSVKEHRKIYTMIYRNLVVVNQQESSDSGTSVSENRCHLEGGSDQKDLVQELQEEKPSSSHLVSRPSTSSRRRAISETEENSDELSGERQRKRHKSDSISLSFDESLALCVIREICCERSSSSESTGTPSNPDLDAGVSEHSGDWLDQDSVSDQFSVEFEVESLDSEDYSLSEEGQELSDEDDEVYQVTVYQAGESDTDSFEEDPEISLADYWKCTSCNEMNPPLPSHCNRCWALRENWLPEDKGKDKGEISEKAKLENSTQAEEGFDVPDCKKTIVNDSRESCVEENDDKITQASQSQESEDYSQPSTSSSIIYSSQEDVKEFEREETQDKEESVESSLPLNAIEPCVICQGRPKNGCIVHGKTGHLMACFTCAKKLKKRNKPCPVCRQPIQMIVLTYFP
HIF-2a conf – confirmation of HIF-2a inhibitors. shares compounds with HIF-2a block. 786-0 RCC cells, HIF-2a luciferase reporter luminescence, overnight. inhibition, % at 18.8 µM. 1,800 tested, 56% active;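 active = mean inhibition across four replicates of at least 40 percent at the single tested concentration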
HIF-1a cs – inhibits HIF-1a reporter, a counter-screen for HIF-2a inhibitors. shares compounds with HIF-2a block. MiaPaCa-2 HIF-1a luciferase reporter, desferoxamine, overnight. inhibition, % at 18.8 µM. 1,800 tested, 72% active;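 active = mean inhibition of the reporter signal across four replicates at the single tested dose of 50% or more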
Numbers stand for hits; n = inactive; x = no result shown. Shown are actives, neighbours in structure and some others; about 4% of the full set was active somewhere.

SMILES | CF NFkB block | TWEAK-Fn14 inh | TROY signal inh | Peg3 promoter | KKLEB cytotox | HIF-2a block | HIF-2a conf | HIF-1a cs | others
c1cc(N2CCOCC2)ccc1-c1ccc2nncn2c1 | n | 90 | 86 | n | n | 38 | n | n
Cc1noc2ncnc(Sc3c(Cl)cccc3Cl)c12 | n | n | 57.0 | 96.8 | n | 42.6 | n | 95.0
CCOC(=O)[C@H]1[C@H]2COc3ccc(OC)cc3[C@@H]2N2C(=O)c3cc(OC)c(OC)cc3NC(=O)[C@@]12C | n | n | n | n | n | n | x | x
COC(=O)COc1ccc(-c2nccc(-c3ccccn3)n2)cc1 | n | 60.7 | n | n | n | 70.9 | 91.2 | 63.6
CCOCCCNC1=C(Cl)C(=O)c2ccccc2C1=O | n | n | n | n | n | n | x | x
CCOC(=O)CNC(=O)CSc1nnc(NC(=O)c2ccc(C)cc2)s1 | n | 68 | n | n | n | 45 | 65 | n
C=CCn1c(C)cc(C(=O)CSc2ccc(NC(C)=O)cc2)c1C | n | n | n | n | n | 50 | 67 | n
Nc1ccc(C(=O)n2c3ccccc3c3ccccc32)cc1 | n | n | 51 | n | n | 78 | 92 | 85
COc1ccc(Nc2nc(OC)nc(OC)n2)cc1 | n | n | n | n | n | n | x | x
O=C(O)c1ccccc1-c1ccccc1C(=O)NCCCO | n | n | n | n | n | 48 | n | n
CCCc1nc(SCc2cccnc2)c2c(=O)n(C)c(=O)n(C)c2n1 | n | n | n | n | n | n | x | x
NC(=O)C1=C(c2ccccc2)c2ccccc2C1=O | n | n | n | n | n | 51 | n | n
COC(=O)c1c(NC(=O)COc2ccc(Cl)cc2)sc2c1CC(C)(C)NC2(C)C | n | n | n | 98.7 | -57.0 | 52.0 | n | 99.2
CCN(CC)c1ccc(/C=N/NC(=O)c2ccc3nc[nH]c3c2)c(O)c1 | n | n | n | n | n | n | x | x | Mdm2-MdmX confirm=82
CCCn1c(=N)n(CC(=O)c2ccc(OCC(=O)OC)cc2)c2ccccc21 | n | n | n | n | n | 46.7 | n | n
Cc1ccc(NC(=O)c2cc(CC(C)C)nc3ccccc23)cc1 | n | n | n | n | n | n | x | x | Mdm2-MdmX confirm=93.7
CCOC(=O)N1CCN(C(=O)C[C@@H]2C[C@@]3(C(=O)OCC)CCCC=C3N(Cc3ccc4c(c3)OCO4)C2=O)CC1 | x | n | n | x | x | n | x | x
COc1ccc(-c2c(-c3ccccc3)c(C(=O)C(=O)NCCCN(C)C)n3ccc4cc(OC)c(OC)cc4c23)cc1OC | n | n | n | n | n | 88 | n | 101
CC1=C(C(=O)N2CCOCC2)CC(CC(=O)NCC2CCCCC2)C(=O)N1CCC1=CCCCC1 (configuration not stated) | n | n | n | n | n | n | x | x
c1ccc(CNc2nc(NCc3ccccc3)c3ccccc3n2)cc1 | n | n | 78 | 104 | n | n | x | x | Mdm2-MdmX confirm=103
COc1ccc(/C=C/C(=O)c2cc(F)ccc2OC(=O)c2ccccc2)cc1OC | 53 | n | n | n | n | 44 | n | n
Nc1c(C(=O)N2CCOCC2)sc2nc3c(cc12)CCCC3 | n | n | n | n | n | 46 | 47 | n
CC[N+]1(C)CCC(O)(/C=C/c2ccccc2)C(C(=O)/C=C/c2ccccc2)C1 (configuration not stated) | n | 65 | n | 97 | n | 90 | 46 | 103
Cc1ccc(C(C)C)c(OCc2ccc(C(=O)N/N=C/c3ccc(C(=O)O)cc3)cc2)c1 | n | n | n | n | n | 67.0 | 81.1 | n
CN(C)CCCn1c2c(c(SCC(=O)Nc3cccc4ccccc34)nc1=O)CCCC2 | n | n | n | n | n | n | x | x
SMILES | CF NFkB block | TWEAK-Fn14 inh | TROY signal inh | Peg3 promoter | KKLEB cytotox | HIF-2a block | HIF-2a conf | HIF-1a cs | others
CCC(=O)Nc1cc2c(cc1Cl)-c1ccccc1C2 | n | n | n | n | n | n | x | x
CN(CC(=O)Nc1c(Cl)cccc1Cl)C(=O)c1cc(-c2cccs2)nn1-c1ccccc1 | n | n | n | n | n | n | x | x
C=CCN1C(=O)N/C(=C/c2ccc(C)o2)C1=O | n | n | n | n | n | 40.2 | n | n
Nc1nonc1-n1nnc(C(=O)N/N=C/c2ccc(Cl)cc2Cl)c1CN1CCCCC1 | n | n | n | n | n | n | x | x
Cc1ccc(NC(=O)CN(c2ccc(Cl)cc2)S(=O)(=O)c2cc([N+](=O)[O-])ccc2Cl)cc1 | n | n | n | n | n | n | x | x
CCc1ccc(OCC(=O)NC(NC(=S)Nc2ccccc2C)C(Cl)(Cl)Cl)cc1 (configuration not stated) | n | n | 51.1 | 60.8 | n | 40.8 | n | 63.6
CC(=O)c1ccc(OCC(=O)N2CCCC(Nc3ccc(C)c(C)c3)C2)cc1 (configuration not stated) | n | n | n | n | n | n | x | x
CCOc1ccc(-c2c(C#N)c(N)nc3sc(C(=O)c4ccccc4)c(N)c23)cc1 | n | 76 | 89 | n | n | 72 | n | 63
CCOc1cc(CNCCc2ccc(S(N)(=O)=O)cc2)ccc1OCc1ccc(Cl)cc1 | n | 86 | n | 108 | n | 86 | n | 102
Cc1ccc(COc2ccc(/C=N/NC(=O)c3ccc(CN4CCOCC4)cc3)cc2)cc1 | n | n | n | n | n | n | x | x
COc1ccc(/C=N/n2c(=O)[nH]c3c([nH]c4ccc(Cl)cc43)c2=O)cc1CN1CCCCC1 | n | n | n | n | n | n | x | x
COc1ccc(/C=C2\N=C(SC)N(c3ccccc3OC)C2=O)cc1 | n | n | n | n | n | n | x | x | Mdm2-MdmX confirm=100
COCC(C)n1c(C)cc(C(=O)COC(=O)c2c(C)nn(-c3ccccc3)c2C)c1C (configuration not stated) | n | n | n | n | n | n | x | x
CCC(C(=O)NCc1ccccc1)n1c(CSCCOc2ccccc2)nc2ccccc21 (configuration not stated) | x | x | x | x | x | 64 | 74 | 77
CC(=O)Nc1ccc(-c2ccnc3c2CC(C)(C(=O)NCc2cccc(Cl)c2)O3)cc1 (configuration not stated) | n | n | n | n | n | n | x | x
N=c1n(CCO)c2ccccc2n1Cc1ccccc1Cl | n | n | n | n | n | n | x | x
COc1cccc(CN(CC(=O)NC2CCCC2)C(=O)CCC(=O)Nc2cc(C)on2)c1 | n | n | n | n | n | n | x | x
CC1Cc2ccccc2N1C(=S)NC(=O)c1ccco1 (configuration not stated) | n | n | n | n | n | n | x | x
Cn1c(=O)[nH]c(=O)c2c1nc([N+](=O)[O-])n2Cc1ccccc1 | 109 | 73 | n | 117 | -85 | 97 | x | x | Mdm2-MdmX confirm=103

Bioassay records from PubChem.
